# Measured values as given in PubChem BioAssay (NCI).
# About 83,000 compounds went through this panel and 20% of them were active in at least one assay; those are over-represented in the sample as a whole.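 In brief: 96-well plates, 48 h treatment, single concentration, percent growth endpoint.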 Values without a mark were called inactive. Activity calls are given as the source filed them. The calls were made as follows: active = growth percent below 10; inactive = the rest.
# Legend:
# Test in all cases: NCI-60 one-dose screen, 48 h (100 = growth as untreated, 0 = no growth, -100 = all killed)
# Details in all cases: 10 µM unless noted
# SK-MEL-2 melanoma = test system: SK-MEL-2 melanoma
# EKVX NSCLC = test system: EKVX NSCLC
# SN12C renal = test system: SN12C renal
# UO-31 renal = test system: UO-31 renal
# TK-10 renal = test system: TK-10 renal
# ACHN renal = test system: ACHN renal
# CAKI-1 renal = test system: CAKI-1 renal
# A498 renal = test system: A498 renal
# CCRF-CEM leukemia = test system: CCRF-CEM leukemia
# MOLT-4 leukemia = test system: MOLT-4 leukemia
# SR leukemia = test system: SR leukemia
# RPMI-8226 leukemia = test system: RPMI-8226 leukemia
# OVCAR-8 ovarian = test system: OVCAR-8 ovarian
# OVCAR-5 ovarian = test system: OVCAR-5 ovarian
# OVCAR-4 ovarian = test system: OVCAR-4 ovarian
# SK-OV-3 ovarian = test system: SK-OV-3 ovarian
# IGROV1 ovarian = test system: IGROV1 ovarian
# OVCAR-3 ovarian = test system: OVCAR-3 ovarian
# HS 578T breast = test system: HS 578T breast
# NCI/ADR-RES ovarian = test system: NCI/ADR-RES ovarian
SMILES,growth (SK-MEL-2 melanoma),growth (EKVX NSCLC),growth (SN12C renal),growth (UO-31 renal),growth (TK-10 renal),growth (ACHN renal),growth (CAKI-1 renal),growth (A498 renal),growth (CCRF-CEM leukemia),growth (MOLT-4 leukemia),growth (SR leukemia),growth (RPMI-8226 leukemia),growth (OVCAR-8 ovarian),growth (OVCAR-5 ovarian),growth (OVCAR-4 ovarian),growth (SK-OV-3 ovarian),growth (IGROV1 ovarian),growth (OVCAR-3 ovarian),growth (HS 578T breast),growth (NCI/ADR-RES ovarian)
Nc1nc(N)c2c(n1)NC(c1cccc(Nc3ccnc4cc(C(F)(F)F)ccc34)c1)CC(c1ccccc1)=N2 (stereo not given),35.1%,51.5%,65.4%,62.6%,83.1%,75.8%,42.7%,77.8%,32.4%,6.47% (active),4.11% (active),9.67% (active),63%,113%,57.8%,65.3%,59.4%,45.3%,53.7%,70.2%
C/C=C(\C)C(=O)N[C@H]1C(O)C[C@]2(C)C3CC[C@@]4(C)C(CC[C@@H]4C(C)N(C)C)C3CCC2C1O (stereo not given in full),117%,66%,68.1%,-0.798% (active),109%,60.4%,80.3%,92.9%,14.6%,17%,-30.4% (active),-12.3% (active),84.2%,95%,24.2%,87.7%,66%,33.5%,71.5%,–
COc1cccc(NCc2nnc(Nc3ccc(Cl)cc3)c3ccccc23)c1,-34.4% (active),-0.284% (active),14.5%,-42.5% (active),-40.9% (active),-5.35% (active),9.01% (active),-26.8% (active),-4.42% (active),-27.2% (active),-24.5% (active),-28.1% (active),3.02% (active),8.44% (active),17.2%,-11.9% (active),1.51% (active),-53.6% (active),0.542% (active),–
O=C1/C(=C\c2ccccn2)c2ccccc2N1c1c(Cl)cccc1Cl,48.8%,27.2%,18.1%,16.8%,52%,19.6%,-1.37% (active),21.3%,8.81% (active),3.48% (active),-4.3% (active),-12.5% (active),4.47% (active),122%,3.21% (active),27.4%,8.25% (active),27.4%,22.9%,–
Cc1cn(-c2cc(NC(=O)c3cncc(C#Cc4c(N)ncc5ccc(F)cc45)c3)cc(C(F)(F)F)c2)cn1,11.4%,73.4%,54.5%,27.4%,84.3%,60.6%,72.1%,84%,39.6%,35.6%,51.4%,55.1%,65.2%,46.2%,79.6%,87.6%,32.9%,84.5%,54.6%,79.1%
Nc1nc(N)c2c(n1)NC(c1ccc(Cl)cc1)C1CCc3ccccc3C1=N2 (stereo not given),102%,35.8%,65.9%,55.8%,49.2%,52.7%,37%,69.5%,51.5%,22.5%,33.1%,41.9%,70.7%,103%,39.2%,66.8%,77.2%,40.5%,80.9%,–
C=CCn1c(SCC(=O)Nc2ccc(/C(C)=N/O)cc2)nnc1-c1cc(-c2ccc(S(N)(=O)=O)cc2)nc2ccccc12,83.7%,91.8%,77.7%,74.5%,121%,96.9%,51.9%,89.2%,45.8%,37.9%,56.7%,48.8%,54.7%,93.5%,66.2%,109%,30.9%,70.9%,74.1%,–
CCNc1nc(O)c(/C=C2\C=Nc3ncccc32)s1,-48.7% (active),14.1%,12.6%,7.47% (active),-3.75% (active),0.663% (active),20.6%,-54.2% (active),3.01% (active),-6% (active),0.377% (active),29.1%,6.27% (active),8.67% (active),19.5%,-10.3% (active),21.7%,-2.07% (active),-15.1% (active),29.7%
CCOC(=O)c1cc(C(=O)c2cc(OC)c(OC)c(OC)c2)n2ccccc12,40.4%,42%,54%,50.6%,49.3%,58.4%,38.9%,-1.31% (active),17%,24.3%,23.9%,23.2%,33.2%,71.5%,67.9%,22.3%,49.6%,-5.59% (active),40.1%,10.7%
N#Cc1c(-c2ccccc2)nc(SCC(O)CN2CCOCC2)nc1N1CCOCC1 (stereo not given),7.33% (active),65.4%,57.8%,41.7%,40.8%,54.4%,37.4%,-3.34% (active),88%,83.2%,85.1%,105%,33.4%,61.2%,68.6%,41.1%,-29.5% (active),35.4%,6.19% (active),72.7%
NS(=O)(=O)c1ccc(-c2cc(-c3nnc(SCC(=O)Nc4ccc(C(=O)/C=C/c5ccc(Cl)cc5)cc4)n3-c3ccccc3)c3ccccc3n2)cc1,105%,96.2%,94.9%,84%,96.4%,106%,77.1%,49.9%,90.3%,68.5%,71.3%,10.7%,89.9%,93.1%,105%,103%,99.2%,101%,84.3%,103%
CCN1C(=O)N(CC)C2C1N=C(SCc1ccc(Cl)cc1)N2/N=C/C=C/c1ccccc1OC (stereo not given),57.7%,62.5%,77.8%,54.3%,96.4%,61.5%,42.2%,54.6%,46.4%,55.3%,18.4%,11.2%,56.8%,98.6%,69.9%,70.4%,78.6%,50.6%,57.3%,26.4%
CCN1C(=O)N(CC)C2C1NN=c1s/c(=C\c3cnc(C)n3C)c(=O)n12 (stereo not given),39.2%,49.7%,33.4%,40.9%,51.5%,34.3%,26%,-9.65% (active),9.03% (active),35%,25.3%,20.1%,14.8%,35.2%,52%,27.9%,35.1%,-17.6% (active),-1.81% (active),75.4%
CCOC(=O)c1[nH]c2c(c1C)-c1[nH]c(=O)c(S(=O)(=O)c3ccccc3)cc1SC2,56.4% [100 µM],8.42% [100 µM] (active),59.5% [100 µM],54.2% [100 µM],13.1% [100 µM],20.9% [100 µM],16.2% [100 µM],21.4% [100 µM],52.1% [100 µM],57.3% [100 µM],39.4% [100 µM],33.3% [100 µM],25.3% [100 µM],89.6% [100 µM],5.79% [100 µM] (active),59.8% [100 µM],48.7% [100 µM],-15.1% [100 µM] (active),28.1% [100 µM],59.7% [100 µM]
O=C(CSc1nc(-c2ccccc2)cc(=O)[nH]1)Nc1nc(-c2ccccc2)cs1,96.9%,75.7%,102%,65.2%,106%,95.2%,75.1%,114%,96.2%,-17.6% (active),45.1%,96.1%,97%,95.9%,96.1%,84.1%,57.8%,101%,90%,93.2%
